Data on ten molecules can be found in PubChem BioAssay (EPA / NIEHS).

Assay [1] can be described thus: ATG_TAL_CIS: Attagene CIS-FACTORIAL HepG2 Assay for human TAL Basal Promoter (AID 2282966; active = hit-call score of the fitted dose curve at least 0.9, where 1 is the maximum; inactive = score below 0.9;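 also: background control endpoint measuring basal TAL promoter reporter mRNA not a specific factor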). Conditions: HepG2 Attagene cis-factorial TAL promoter reporter; actives raise or lower the signal. In a few lines: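 Endogenous transcription-factor activity is sensed in HepG2 cells through transfected cis-promoter reporter constructs. After 24 h dosing, reporter transcripts are quantified by RT-PCR and capillary electrophoresis. Gain or loss of signal is fitted relative to DMSO.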

Assay [2] is described as follows: ATG_TGFb_CIS: Attagene CIS-FACTORIAL HepG2 Assay for human Transforming Growth Factor (TGF) (AID 2282967; active = hit-call score of the fitted dose curve at least 0.9, where 1 is the maximum; inactive = score below 0.9). Conditions: HepG2 Attagene CIS TGFb reporter, mRNA transcription; actives raise or lower the signal. In a few lines: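 Transient MRTU transfection of HepG2 (FuGene 6). Dose 24 h. TriZol RNA, oligo(dT) RT, PCR, 6-FAM primer extension, HpaI cut, CE. Bidirectional fit, DMSO = baseline.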

Assay [3] can be described thus: ATG_VDRE_CIS: Attagene CIS-FACTORIAL HepG2 Assay for human Vitamin D Receptor Element (VDRE) (AID 2282968; active = hit-call score of the fitted dose curve at least 0.9, where 1 is the maximum; inactive = score below 0.9). To be noted: HepG2 VDRE cis-reporter transcription, actives raise or lower the signal. In a few lines:
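Compounds were applied for 24 h to HepG2 cells transfected with promoter-regulated reporter units. Total RNA was reverse-transcribed, and reporter amplicons were fluorescently labelled and sized by capillary electrophoresis.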

In assay [4] the target is Nuclear receptor subfamily 1 group I member 3 (Homo sapiens) (UniProt Q14994). Put plainly: ATG_CAR_TRANS: Attagene TRANS-FACTORIAL HepG2 Assay for human Constitutive Androstane Receptor (CAR) (AID 2282969).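 Also: activators raise reporter mRNA above DMSO so AC50 marks induction.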 Conditions: HepG2 Attagene TRANS-FACTORIAL CAR reporter. In a few lines:
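Transiently transfected HepG2, multiplex TRANS reporters (CAR-Gal4 chimera driving GAL4-UAS reporter). 24 h dosing. Readout: reporter transcript by RT-PCR + capillary electrophoresis, fluorescence intensity; positive direction vs DMSO.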

Assay [5] concerns the target Estrogen receptor (Homo sapiens) (UniProt P03372). Put plainly: ATG_ERa_TRANS: Attagene TRANS-FACTORIAL HepG2 Assay for human Estrogen Receptor alpha (ERa) (AID 2282970). Conditions: HepG2 Attagene TRANS ERa GAL4 reporter, mRNA. In a few lines: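 Transfected HepG2 cells carrying GAL4-UAS-driven reporter units were dosed for 24 hours. Total RNA was reverse-transcribed, reporter sequences PCR-amplified, FAM-labelled, HpaI-digested and resolved by capillary electrophoresis. Increases over DMSO control defined activity.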

Assay [6] concerns the target Steroid hormone receptor ERR1 (Homo sapiens) (UniProt P11474). Put plainly: ATG_ERRa_TRANS: Attagene TRANS-FACTORIAL HepG2 Assay for human Estrogen-Related Receptor alpha (ERRa) (AID 2282971). Conditions: HepG2 Attagene TRANS reporter, ERRa transactivation. Summed up: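 HepG2 cells were transiently transfected with multiple GAL4-UAS reporter units, then dosed with compound for 24 h. Total RNA was reverse-transcribed, reporter cDNA PCR-amplified and fluorescently labelled, and fragments resolved by capillary electrophoresis; induction was compared with DMSO.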

For assay [7], the target named is X-box-binding protein 1 (Homo sapiens) (UniProt P17861). The assay is described as follows: ATG_Xbp1_CIS: Attagene CIS-FACTORIAL HepG2 Assay for human X-box Binding Protein 1 (XBP1) (AID 2282972; active = hit-call score of the fitted dose curve at least 0.9, where 1 is the maximum; inactive = score below 0.9). Conditions: HepG2 XBP1 cis-element reporter, Attagene multiplex; actives raise or lower the signal. In a few lines:
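Human hepatoma HepG2, cis-element reporter system, 24 h treatment; mRNA quantified by RT-PCR/CE fluorescence; fit relative to DMSO.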

Assay [8] in a line: ATG_M_19_TRANS: Attagene TRANS-FACTORIAL HepG2 Assay for M19 Transcription Factor (Internal Marker) (AID 2282974). Conditions: HepG2 Attagene TRANS-FACTORIAL M19 internal marker reporter. Summed up:
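Transfected HepG2 (GAL4-UAS MRTUs), 24 h compound, TriZol RNA, DNase-treated RT, reporter PCR, FAM label, HpaI digest, CE fluorescence; gain vs DMSO.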

Assay [9] deals with Oxysterols receptor LXR-alpha (Homo sapiens) (UniProt Q13133). Put plainly: ATG_LXRa_TRANS: Attagene TRANS-FACTORIAL HepG2 Assay for human Liver X Receptor alpha (LXRa) (AID 2282980). To be noted: HepG2 Attagene TRANS reporter, LXRa transactivation. Summed up:
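Transient HepG2 transfectants, 24 h dosing, RT-PCR/CE mRNA reporter quantitation; gain-of-signal vs DMSO.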

Assay [10] concerns the target Oxysterols receptor LXR-beta (Homo sapiens) (UniProt P55055). Put plainly: ATG_LXRb_TRANS: Attagene TRANS-FACTORIAL HepG2 Assay for human Liver X Receptor beta (LXRb) (AID 2282981). Conditions: HepG2 Attagene TRANS GAL4-LXRb reporter, mRNA. Summed up:
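Multiplexed reporter assay, HepG2, 24 h dosing. Fluorescence of labelled RT-PCR products after capillary electrophoresis gives transcript level; positive fitting direction relative to DMSO.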

Assay [11] in a line: ATG_M_32_TRANS: Attagene TRANS-FACTORIAL HepG2 Assay for M32 Transcription Factor (Internal Marker) (AID 2282984).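 Also: transcript level of a background control reporter unit measured by RT-PCR and capillary electrophoresis.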 To be noted: HepG2 Attagene TRANS M32 internal marker reporter. In a few lines:
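Internal-marker readout from a multiplexed transcription reporter panel. HepG2 cells were transfected with GAL4-UAS reporter units, treated 24 hours, and reporter transcript levels determined by fluorescence after RT-PCR and capillary separation.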

Assay [12] concerns the target Nuclear receptor subfamily 4 group A member 2 (Homo sapiens) (UniProt P43354). Put plainly: ATG_NURR1_TRANS: Attagene TRANS-FACTORIAL HepG2 Assay for human Nuclear Receptor Related Protein 1 (NURR1) (AID 2282985). To be noted: HepG2 Attagene TRANS reporter, mRNA readout. In a few lines: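 Endpoint: reporter mRNA increase relative to DMSO. HepG2 cells transfected with reporter units, treated 24 h; RNA processed by RT-PCR, labelling, HpaI digestion and capillary electrophoresis.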

For assay [13], the target named is Transcriptional activator Myb (Homo sapiens) (UniProt P10242). Put plainly: ATG_Myb_CIS: Attagene CIS-FACTORIAL HepG2 Assay for human Myeloblastosis (Myb) Proto-Oncogene Transcription Factor (AID 2282986; active = hit-call score of the fitted dose curve at least 0.9, where 1 is the maximum; inactive = score below 0.9). Conditions: HepG2 Attagene CIS-FACTORIAL Myb reporter transcription; actives raise or lower the signal. In a few lines: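 After 24 h of compound dosing, total RNA from transfected HepG2 cells is reverse-transcribed and the reporter sequences amplified, labeled and separated by capillary electrophoresis. Values come from bidirectional fitting against DMSO.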

The target in assay [14] is Nuclear respiratory factor 1 (Homo sapiens) (UniProt Q16656). Put plainly: ATG_NRF1_CIS: Attagene CIS-FACTORIAL HepG2 Assay for human Nuclear Respiratory Factor 1 (NRF1) Orphan Gene (AID 2282987; active = hit-call score of the fitted dose curve at least 0.9, where 1 is the maximum; inactive = score below 0.9). To be noted: HepG2 NRF1 cis-element reporter, Attagene multiplex; actives raise or lower the signal. In a few lines: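 Measured: fluorescent reporter-specific RT-PCR products from transfected HepG2 cells, separated by capillary electrophoresis. Exposure lasted 24 h. Analysis used bidirectional curve fitting with DMSO as negative control.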

Assay [15] addresses Estrogen-related receptor gamma (Homo sapiens) (UniProt P62508). The assay is described as follows: ATG_ERRg_TRANS: Attagene TRANS-FACTORIAL HepG2 Assay for human Estrogen-Related Receptor gamma (ERRg) (AID 2282977).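 Also: hits increase reporter signal over DMSO so potencies reflect activators.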 To be noted: HepG2 Attagene TRANS reporter, ERRg transactivation. Summed up: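 Induction of reporter transcripts through a chimeric NR-Gal4 protein is quantified in transfected human HepG2 liver cells after 24 h chemical exposure, using RT-PCR with capillary electrophoresis detection and DMSO as baseline.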

For assay [16], the target named is Hepatocyte nuclear factor 4-alpha (Homo sapiens) (UniProt P41235). Put plainly: ATG_HNF4a_TRANS: Attagene TRANS-FACTORIAL HepG2 Assay for human Hepatocyte Nuclear Factor 4 alpha (HNF4a) (AID 2282982). To be noted: HepG2 HNF4a transactivation reporter, mRNA readout. Summed up: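 Endpoint reflects transcriptional activation of a GAL4-UAS reporter by an HNF4a-GAL4 chimera in transfected HepG2 cells, 24 h post-dosing. Fluorescence from RT-PCR products separated by capillary electrophoresis; DMSO baseline.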

The nature of assay [17]: ATG_M_06_TRANS: Attagene TRANS-FACTORIAL HepG2 Assay for M06 Transcription Factor (Internal Marker) (AID 2282983). To be noted: HepG2 Attagene TRANS M06 internal marker reporter. In a few lines: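 Human liver HepG2 cells bearing transiently transfected chimeric NR-GAL4 reporter units were treated with chemicals for 24 h. Total RNA was reverse-transcribed, reporter sequences amplified and labelled, then quantified by capillary electrophoresis. Activity was fitted upward relative to DMSO.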

The nature of assay [18]: ATG_GAL4_TRANS: Attagene TRANS-FACTORIAL HepG2 Assay for GAL4 (Internal Marker) (AID 2282976). To be noted: HepG2 Attagene TRANS GAL4 internal marker reporter. In a few lines:
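Fluorescence from capillary electrophoresis of labelled RT-PCR products quantifies reporter mRNA induction after 24 h dosing of HepG2 cells carrying transfected GAL4-UAS reporter transcription units. Vehicle DMSO serves as baseline.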

The target of assay [19] is Glucocorticoid receptor (Homo sapiens) (UniProt P04150). Put plainly: ATG_GR_TRANS: Attagene TRANS-FACTORIAL HepG2 Assay for human Glucocorticoid Receptor (GR) (AID 2282978).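 Also: activators score as hits since higher reporter transcript over DMSO is fitted.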 To be noted: HepG2 Attagene TRANS GR reporter, mRNA transcription. Summed up: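 After 24 h incubation with test chemical, transfected HepG2 cells were lysed for RNA; reporter cDNA was amplified, FAM-labelled, HpaI-digested and sized on a capillary analyser. Signal gain relative to DMSO was scored.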

The target in assay [20] is Bile acid receptor (Homo sapiens) (UniProt Q96RI1). The assay is described as follows: ATG_FXR_TRANS: Attagene TRANS-FACTORIAL HepG2 Assay for Farnesoid X Receptor (FXR) (AID 2282979).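 Also: hits raise reporter mRNA above DMSO so AC50 marks FXR activation.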 Conditions: HepG2 Attagene TRANS FXR-GAL4 reporter transcription. In a few lines:
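Chimeric FXR-GAL4 activity in transiently transfected human HepG2 liver cells is scored as induction of reporter mRNA after 24 h of dosing. Detection uses RT-PCR with fluorescent labelling and capillary electrophoresis, with DMSO serving as baseline.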

By AC50 is commonly meant the concentration at which the activity in the assay is half-maximal.

Inconclusive results are not listed. The source made the active and inactive calls. The calls were made as follows, unless noted: active = hit-call score of the fitted dose curve at least 0.9, where 1 is the maximum; inconclusive = response in the unintended direction; inactive = score below 0.9.

Chain of Oxysterols receptor LXR-alpha (Homo sapiens) (Q13133 whole entry, looked up): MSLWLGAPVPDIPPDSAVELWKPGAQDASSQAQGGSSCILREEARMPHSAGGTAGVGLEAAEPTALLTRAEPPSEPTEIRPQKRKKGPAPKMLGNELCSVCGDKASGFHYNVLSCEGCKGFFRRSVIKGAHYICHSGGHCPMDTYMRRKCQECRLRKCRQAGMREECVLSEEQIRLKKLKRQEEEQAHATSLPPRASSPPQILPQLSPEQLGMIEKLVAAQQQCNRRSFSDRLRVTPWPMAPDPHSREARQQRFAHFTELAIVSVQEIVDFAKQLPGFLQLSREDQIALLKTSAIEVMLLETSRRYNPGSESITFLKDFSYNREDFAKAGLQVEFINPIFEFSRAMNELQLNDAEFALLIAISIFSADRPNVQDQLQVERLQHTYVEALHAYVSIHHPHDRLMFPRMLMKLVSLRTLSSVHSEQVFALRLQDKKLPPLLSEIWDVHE
Chain of Nuclear respiratory factor 1 (Homo sapiens) (Q16656 whole entry, looked up): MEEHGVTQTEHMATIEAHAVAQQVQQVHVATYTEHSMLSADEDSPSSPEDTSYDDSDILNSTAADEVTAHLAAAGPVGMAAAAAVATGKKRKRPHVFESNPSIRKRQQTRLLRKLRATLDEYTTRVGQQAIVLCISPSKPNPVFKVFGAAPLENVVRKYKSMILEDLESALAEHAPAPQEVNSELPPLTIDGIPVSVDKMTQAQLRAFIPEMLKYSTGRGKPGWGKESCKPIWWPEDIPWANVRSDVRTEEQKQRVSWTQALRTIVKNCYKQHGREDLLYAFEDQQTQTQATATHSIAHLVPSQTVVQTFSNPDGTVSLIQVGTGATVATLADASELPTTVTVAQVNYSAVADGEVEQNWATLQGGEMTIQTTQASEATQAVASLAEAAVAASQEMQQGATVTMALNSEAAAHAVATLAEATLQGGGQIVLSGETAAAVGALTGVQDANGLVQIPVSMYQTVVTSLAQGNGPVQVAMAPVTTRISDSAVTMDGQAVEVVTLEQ
Chain of Estrogen receptor (Homo sapiens) (P03372 whole entry, looked up, the tested form may be a part): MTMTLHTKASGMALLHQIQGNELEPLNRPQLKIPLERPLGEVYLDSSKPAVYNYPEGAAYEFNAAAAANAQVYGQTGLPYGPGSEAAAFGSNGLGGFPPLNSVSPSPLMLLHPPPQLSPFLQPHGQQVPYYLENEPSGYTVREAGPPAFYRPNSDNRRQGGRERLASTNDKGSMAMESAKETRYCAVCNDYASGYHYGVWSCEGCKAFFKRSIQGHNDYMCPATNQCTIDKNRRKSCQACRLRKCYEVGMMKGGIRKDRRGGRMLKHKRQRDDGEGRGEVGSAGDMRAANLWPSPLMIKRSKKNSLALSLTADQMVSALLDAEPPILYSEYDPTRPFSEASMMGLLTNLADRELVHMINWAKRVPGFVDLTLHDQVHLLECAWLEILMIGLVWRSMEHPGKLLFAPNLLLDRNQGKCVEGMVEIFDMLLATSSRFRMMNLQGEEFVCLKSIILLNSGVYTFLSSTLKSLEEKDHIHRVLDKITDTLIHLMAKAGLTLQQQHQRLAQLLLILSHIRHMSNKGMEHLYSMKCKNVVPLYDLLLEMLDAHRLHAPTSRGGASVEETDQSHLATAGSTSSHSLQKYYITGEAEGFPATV
Chain of Glucocorticoid receptor (Homo sapiens) (P04150 whole entry, looked up): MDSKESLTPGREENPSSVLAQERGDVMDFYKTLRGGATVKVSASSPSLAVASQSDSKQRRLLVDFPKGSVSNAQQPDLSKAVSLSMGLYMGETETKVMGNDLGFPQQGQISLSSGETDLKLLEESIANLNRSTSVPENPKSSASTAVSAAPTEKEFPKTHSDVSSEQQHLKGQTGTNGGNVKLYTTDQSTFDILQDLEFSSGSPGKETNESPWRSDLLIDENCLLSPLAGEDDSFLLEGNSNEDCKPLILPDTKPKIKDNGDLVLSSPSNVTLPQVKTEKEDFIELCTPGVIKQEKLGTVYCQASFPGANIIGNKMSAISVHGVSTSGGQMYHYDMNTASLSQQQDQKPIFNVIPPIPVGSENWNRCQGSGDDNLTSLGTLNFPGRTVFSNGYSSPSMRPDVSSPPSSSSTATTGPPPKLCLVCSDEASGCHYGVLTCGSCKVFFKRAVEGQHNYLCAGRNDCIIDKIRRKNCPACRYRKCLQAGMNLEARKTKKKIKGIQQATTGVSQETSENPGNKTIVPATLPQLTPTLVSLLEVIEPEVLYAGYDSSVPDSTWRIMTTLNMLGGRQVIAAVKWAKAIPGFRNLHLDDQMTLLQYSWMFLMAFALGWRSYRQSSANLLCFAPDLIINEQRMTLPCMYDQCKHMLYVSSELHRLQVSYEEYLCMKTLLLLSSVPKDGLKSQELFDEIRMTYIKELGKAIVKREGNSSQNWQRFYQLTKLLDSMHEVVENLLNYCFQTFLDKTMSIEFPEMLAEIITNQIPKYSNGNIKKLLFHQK
Chain of Transcriptional activator Myb (Homo sapiens) (P10242 whole entry, looked up): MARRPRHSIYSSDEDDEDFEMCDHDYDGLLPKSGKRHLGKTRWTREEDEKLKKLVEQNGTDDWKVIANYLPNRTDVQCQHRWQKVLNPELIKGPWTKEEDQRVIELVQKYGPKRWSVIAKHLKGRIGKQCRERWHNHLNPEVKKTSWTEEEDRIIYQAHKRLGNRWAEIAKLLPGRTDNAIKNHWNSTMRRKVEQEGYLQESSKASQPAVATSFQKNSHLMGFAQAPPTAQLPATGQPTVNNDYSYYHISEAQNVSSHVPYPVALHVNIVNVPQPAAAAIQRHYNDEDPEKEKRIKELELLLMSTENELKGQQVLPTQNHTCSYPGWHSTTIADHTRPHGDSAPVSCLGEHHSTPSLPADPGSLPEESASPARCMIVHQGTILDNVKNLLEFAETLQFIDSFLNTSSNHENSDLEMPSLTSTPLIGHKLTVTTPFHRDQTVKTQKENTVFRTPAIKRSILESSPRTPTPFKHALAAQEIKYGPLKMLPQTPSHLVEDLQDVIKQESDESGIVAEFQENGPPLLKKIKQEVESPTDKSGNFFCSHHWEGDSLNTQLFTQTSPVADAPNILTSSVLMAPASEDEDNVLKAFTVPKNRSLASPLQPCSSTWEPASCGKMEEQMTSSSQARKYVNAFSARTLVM
Chain of Nuclear receptor subfamily 4 group A member 2 (Homo sapiens) (P43354 whole entry, looked up): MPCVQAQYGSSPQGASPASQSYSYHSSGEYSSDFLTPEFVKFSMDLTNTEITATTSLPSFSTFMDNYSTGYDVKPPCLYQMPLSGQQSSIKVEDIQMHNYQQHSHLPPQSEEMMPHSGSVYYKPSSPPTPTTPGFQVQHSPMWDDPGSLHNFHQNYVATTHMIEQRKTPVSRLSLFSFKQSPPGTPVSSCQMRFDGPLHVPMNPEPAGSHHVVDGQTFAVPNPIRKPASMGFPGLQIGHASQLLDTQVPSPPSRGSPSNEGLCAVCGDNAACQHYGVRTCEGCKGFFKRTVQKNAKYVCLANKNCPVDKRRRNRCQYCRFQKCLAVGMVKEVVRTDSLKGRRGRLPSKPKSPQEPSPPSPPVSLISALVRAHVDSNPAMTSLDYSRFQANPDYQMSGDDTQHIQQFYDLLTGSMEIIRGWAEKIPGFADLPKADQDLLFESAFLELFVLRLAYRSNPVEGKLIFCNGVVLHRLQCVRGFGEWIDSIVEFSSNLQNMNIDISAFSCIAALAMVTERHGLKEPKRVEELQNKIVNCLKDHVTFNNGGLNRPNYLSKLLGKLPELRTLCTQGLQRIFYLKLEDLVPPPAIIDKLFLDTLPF
Chain of Oxysterols receptor LXR-beta (Homo sapiens) (P55055 whole entry, looked up, the tested form may be a part): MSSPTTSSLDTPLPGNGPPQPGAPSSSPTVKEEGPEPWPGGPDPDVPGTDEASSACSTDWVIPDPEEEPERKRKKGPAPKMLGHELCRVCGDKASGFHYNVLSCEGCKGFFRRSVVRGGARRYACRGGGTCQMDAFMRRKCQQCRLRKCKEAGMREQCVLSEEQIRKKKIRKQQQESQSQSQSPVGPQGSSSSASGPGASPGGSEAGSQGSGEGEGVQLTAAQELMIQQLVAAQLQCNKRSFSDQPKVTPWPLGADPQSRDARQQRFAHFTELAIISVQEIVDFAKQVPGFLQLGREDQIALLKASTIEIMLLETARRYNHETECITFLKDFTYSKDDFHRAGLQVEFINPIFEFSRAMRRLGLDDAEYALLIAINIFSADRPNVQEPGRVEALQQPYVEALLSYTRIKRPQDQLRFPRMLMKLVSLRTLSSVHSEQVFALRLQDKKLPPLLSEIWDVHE
Chain of Nuclear receptor subfamily 1 group I member 3 (Homo sapiens) (Q14994 whole entry, looked up, the tested form may be a part): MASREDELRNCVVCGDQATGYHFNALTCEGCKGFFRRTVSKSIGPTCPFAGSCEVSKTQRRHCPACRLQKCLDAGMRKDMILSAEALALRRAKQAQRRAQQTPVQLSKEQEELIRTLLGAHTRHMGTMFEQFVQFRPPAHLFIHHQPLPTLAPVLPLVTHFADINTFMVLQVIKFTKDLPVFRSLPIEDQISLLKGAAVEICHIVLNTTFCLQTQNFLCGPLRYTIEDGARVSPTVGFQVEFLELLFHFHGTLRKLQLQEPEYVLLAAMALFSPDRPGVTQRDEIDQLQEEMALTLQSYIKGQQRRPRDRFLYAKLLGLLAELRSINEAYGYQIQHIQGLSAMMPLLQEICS
Chain of Steroid hormone receptor ERR1 (Homo sapiens) (P11474 whole entry, looked up, the tested form may be a part): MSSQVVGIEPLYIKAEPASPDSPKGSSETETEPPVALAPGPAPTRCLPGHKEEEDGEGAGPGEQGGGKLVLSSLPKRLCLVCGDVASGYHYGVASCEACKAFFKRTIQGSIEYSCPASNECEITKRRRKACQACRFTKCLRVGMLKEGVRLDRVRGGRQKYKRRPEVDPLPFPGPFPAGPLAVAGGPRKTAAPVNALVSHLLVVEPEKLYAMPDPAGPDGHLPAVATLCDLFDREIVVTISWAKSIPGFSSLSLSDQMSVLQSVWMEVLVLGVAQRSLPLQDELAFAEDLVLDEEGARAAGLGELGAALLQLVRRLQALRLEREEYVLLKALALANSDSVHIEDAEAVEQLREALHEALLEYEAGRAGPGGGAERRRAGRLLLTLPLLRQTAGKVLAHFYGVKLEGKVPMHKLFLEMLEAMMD

As for `CCCCC/C=C\CCC=O`, the outcome in [1], in assay [2], in assay [3], in [4], in [5] and in assay [6] was inactive. The outcome in assay [7], in assay [8], in assay [9], in [10], in assay [11] and in [12] was inactive. The outcome in [13] and in [14] was inactive.
For `CCCCC(CC)COC(=O)c1ccccc1O` (centres undefined), the result in assay [1], in [2], in [3], in [4], in assay [6] and in assay [7] was inactive. The call in [15], in assay [9], in assay [16], in assay [17], in assay [11] and in assay [12] was inactive. In addition, the result in assay [13] and in [14] was inactive. Also, the half-maximal activity concentration (AC50) in assay [5] is 50 µM (active).
`OCCNCc1ccccc1`: the call in assay [1], in assay [2], in assay [3], in assay [4], in assay [5] and in assay [7] was inactive. Also, the outcome in assay [8], in assay [18], in [19], in [17], in assay [11] and in assay [13] was inactive.
With `FC(F)(F)C(=NOCC1OCCO1)c1ccc(Cl)cc1`, the result in assay [1], in [2], in [3], in assay [4], in assay [5] and in assay [7] was inactive. Besides, the outcome in [8], in [19], in assay [10], in assay [17], in [11] and in assay [13] was inactive. The molecule was called inactive in [14]. Also, the concentration at half-maximal activity (AC50) in assay [12] is 100 µM (active).
For the molecule `N#[N+]c1ccc2c(S(=O)(=O)[O-])cccc2c1O`, the molecule was classed as inactive in [1], in [2], in assay [3], in assay [4], in assay [5] and in assay [6]. The molecule was called inactive in [7], in assay [8], in assay [15], in [10], in assay [16] and in assay [11]. Also, the molecule was classed as inactive in assay [12], in assay [13] and in assay [14].
`N#CCc1ccc(Cl)cc1Cl`: the molecule was called inactive in [1], in assay [2], in assay [3], in [4], in [5] and in assay [7]. The molecule was classed as inactive in [8], in assay [10], in [16], in [17], in assay [11] and in [13]. In assay [14], the molecule was classed as inactive.
As to `COC(=O)c1cc(Cl)ccc1[N+](=O)[O-]`, the result in assay [1], in assay [2], in [3], in assay [4], in [5] and in assay [7] was inactive. For the same molecule, the molecule was classed as inactive in assay [8], in assay [19], in [17], in assay [11], in [13] and in assay [14].
`O=C1CCCCCCCCCCC(=O)OCCO1`: the molecule was called inactive in [1], in assay [2], in assay [3], in [4], in [5] and in assay [7]. Besides, the molecule was classed as inactive in assay [8], in assay [18], in [19], in assay [17] and in [14].
In the case of `CC(=O)Oc1ccc(C(C)=O)cc1`, the molecule was classed as inactive in assay [1], in assay [2], in [3], in [4], in assay [5] and in assay [7]. The result in assay [8], in assay [20], in assay [10], in assay [11], in [12] and in assay [13] was inactive. Further, the outcome in [14] was inactive.
`CC(C)CC(O)Cc1ccccc1` (centres undefined): the call in assay [1], in assay [2], in [3], in assay [4], in assay [5] and in assay [7] was inactive. Moreover, the molecule was classed as inactive in assay [8], in assay [18], in [19], in [9], in assay [16] and in [17]. Moreover, the molecule was called inactive in [11], in assay [13] and in assay [14].
